Where “and” joins values, the source holds several entries; their conditions need not be identical. Equal entries are not always repeated. Records with an inconclusive call do not appear. Calls of active or inactive are those of the source. Unless noted, calls follow the shape of the dose curve; as a rule, active = well fitted curve in the direction sought with a large enough effect; inconclusive = small, poorly fitted or top-dose-only effect, or another doubt; inactive = no such curve, though single readings can be large; an effect the other way counts as inactive or inconclusive.

Experiment [1] is described as follows: Cell Viability - Hek293 (AID 427;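 active = compounds whose dose-response curve shows a full or clear partial loss of cell viability, called from curve shape rather than a numeric limit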;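 also: potency is read from the fitted curve at half-maximal effect; cells exposed to compound for 40 hours at 37 °C before reading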). The following applies: qHTS. In outline:
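qHTS, human embryonic kidney (adenovirus-transformed) cells; 40 hr cpd, 37 °C; CellTiter-Glo ATP luminescence. Norm: DMSO = 0, 100 uM tamoxifen = 100% inhibition. Hill-fit AC50.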

Experiment [2] addresses Mitogen-activated protein kinase 10 (Mus musculus) (UniProt Q61831). Description: JNK3 AlphaScreen Assay (AID 530; active = well fitted curve in either direction with a large enough effect, not every such curve was filed as active;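 also: kinase came from lysate of stimulated human HepG2 cells; % is scaled to controls: 0 for no effect and ±100 for the full control effect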). Conditions: JNK3 lysate, c-Jun phosphorylation; series mostly up to 57.1 µM. In a few lines: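 JNK3 came from HepG2 lysates pre-activated with IL-1beta and TNF-alpha and phosphorylated biotinylated GST-cJun (1-79) at 10 uM ATP, pH 7.6, room temperature. Compounds were titrated. AlphaScreen signal used anti-phospho-cJun (Ser73) antibody.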

A short description of experiment [3]: Cell Viability - N2a (AID 540).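 Also: cells exposed to compound for 40 h at 37 °C; plate controls were DMSO alone for no effect and tamoxifen control for full effect; nearly all actives have a fitted effect of over 45% in size.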 The following applies: N2a mouse neuroblastoma cell viability; at 92.2 µM (top of the series). In outline: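 First, 1500 N2a cells per well incubate 5 hr at 37 °C; next, compounds are added and incubated 40 hr at 37 °C; finally CellTiter-Glo is added and luminescence read after 20 min, with AC50 derived by Hill modeling.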
Experiment [4] can be described thus: MultiTox-Fluor Cytotoxicity Assay - LYMP1-001 - Dead Cells (AID 946). The following applies: LYMP1-001 lymphoblastoid cells, dead-cell protease fluorescence; series mostly up to 92.2 µM. In outline:
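Seed 2500 LYMP1-001 cells/well, incubate 5 hr at 37 C; add compound, 16 hr at 37 C; add MultiTox-Fluor reagent, 60 min RT; read dead-cell fluorescence Ex/Em=485/520. Normalize to DMSO and 15 uM tetraoctylammonium bromide.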

Experiment [5] can be described thus: Cell Viability - LYMP1-002 - Assay at 16 hr (AID 948).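 Also: 0% = DMSO alone and full effect = 92 µM tetraoctylammonium bromide.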 The following applies: LYMP1-002 lymphoblastoid cell viability; series mostly up to 92.2 µM. In a few lines: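 Acute cytotoxicity is scored as a concentration-dependent fall in intracellular ATP in a human lymphoblastoid line (LYMP1-002) after 16 hr compound exposure at 37 C, measured by luciferase luminescence.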

Experiment [6] is described as follows: MultiTox-Fluor Cytotoxicity Assay - LYMP1-003 - Dead Cells (AID 961). Also: nearly all actives have a fitted effect of over 70% in size. The following applies: LYMP1-003 lymphoblastoid cells, dead-cell protease fluorescence; series mostly up to 92.2 µM. In outline:
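LYMP1-003 lymphoblastoid, 2500 cells/well, 5 hr settle then 16 hr cpd at 37 C; MultiTox-Fluor reagent 60 min RT; Ex/Em 485/520 dead-cell signal; norm. DMSO = 0%, 15 uM tetraoctylammonium bromide = 100%; Hill AC50.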

A short description of experiment [7]: MultiTox-Fluor Cytotoxicity Assay - LYMP1-003 - Live Cells (AID 962).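 Also: 0% = DMSO only and full loss = 92 µM tetraoctylammonium bromide; cytotoxic hits lower the live-cell protease signal.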 Conditions: LYMP1-003 lymphoblastoid cells, MultiTox-Fluor live-cell protease fluorescence; series mostly up to 92.2 µM. In a few lines:
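Cells plated at 2500 per well and incubated 5 hr; compounds added and incubated 16 hr at 37 C; MultiTox-Fluor reagent added for 60 min at room temperature; fluorescence of liberated AFC measured at 405/510 nm.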

Experiment [8] can be described thus: Cell Viability - LYMP1-003 - Assay at 24 hr (AID 963).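 Also: plate controls were DMSO only for no effect and tetraoctylammonium bromide positive control for full effect.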 Conditions: LYMP1-003 lymphoblastoid cell viability; series mostly up to 92.2 µM. In a few lines: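 Acute toxicity in LYMP1-003 lymphoblastoid cells: 24 hr compound treatment at 37 C, ATP measured with CellTiter-Glo after 30 min at room temperature. AC50 derived by fitting the Hill equation to qHTS titrations.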

A short description of experiment [9]: Cell Viability - LYMP2-005 (AID 967). Also: potency is read from the fitted curve at half-maximal effect. The following applies: LYMP2-005 lymphoblastoid cell viability; series mostly up to 92.2 µM. In outline:
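qHTS viability screen in LYMP2-005 cells: 24 h at 37 C with compound, ATP luminescence via CellTiter-Glo, AC50 from Hill curves.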

Experiment [10] can be described thus: Cell Viability - LYMP2-015 (AID 971). Also: nearly all actives have a fitted effect of over 55% in size. Also: potency is read from the fitted curve at half-maximal effect. The following applies: LYMP2-015 lymphoblastoid cell viability; series mostly up to 92.2 µM. In outline: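 Acute toxicity was scored as a concentration-dependent drop in intracellular ATP in lymphoblastoid cells after 24 hr compound exposure in complete medium. Detection used CellTiter-Glo luciferase luminescence.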
Experiment [11] is described as follows: Cell Viability - LYMP2-025 (AID 976).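 Also: plate controls were DMSO only for no effect and tetraoctylammonium bromide control for full effect.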 The following applies: LYMP2-025 lymphoblastoid cell viability; series mostly up to 92.2 µM. In a few lines: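 In qHTS format, LYMP2-025 lymphoblastoid cells in complete culture medium received compound for 24 hr; ATP-based CellTiter-Glo signal gave viability, with AC50 derived by Hill equation.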
Experiment [12] can be described thus: Cell Viability - LYMP2-006 (AID 978).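 Also: cells exposed to compound for 24 hours; % is scaled to controls: 0 for no effect and ±100 for the full control effect; nearly all actives have a fitted effect of over 60% in size.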 The following applies: LYMP2-006 lymphoblastoid cell viability, qHTS; series mostly up to 92.2 µM. In outline: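 Concentration-dependent loss of intracellular ATP in a human lymphoblastoid line after 24 hr treatment at 37 C was measured by CellTiter-Glo luminescence, with AC50 values obtained from standard Hill-equation modelling.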

A short description of experiment [13]: Cell Viability - LYMP2-008 (AID 980). Also: nearly all actives have a fitted effect of over 60% in size. Also: potency is read from the fitted curve at half-maximal effect. As to activity change, negative = cytotoxicity: % is scaled to controls: 0 for no effect and ±100 for the full control effect. The following applies: LYMP2-008 lymphoblastoid cell viability, qHTS; series mostly up to 92.2 µM. In a few lines: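 Acute cytotoxicity is scored as concentration-dependent loss of cellular ATP in a human lymphoblastoid line after 24 hr treatment at 37 C. ATP is quantified by luciferase luminescence.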
A short description of experiment [14]: Cell Viability - LYMP2-026 (AID 989). Also: % is scaled to controls: 0 for no effect and ±100 for the full control effect; nearly all actives have a fitted effect of over 50% in size. Conditions: LYMP2-026 lymphoblastoid cell viability, qHTS; series mostly up to 92.2 µM. In outline:
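Concentration-dependent loss of intracellular ATP in human lymphoblastoid cells after 24 hr at 37 C, quantified by luciferase luminescence. AC50 derived from standard Hill equation.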

A short description of experiment [15]: Cell Viability - LYMP1-002 - Assay at 40 hr (AID 994).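 Also: 0% = DMSO only and full inhibition = 92 µM tetraoctylammonium bromide; nearly all actives have a fitted effect of over 60% in size.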 The following applies: LYMP1-002 lymphoblastoid cell viability; series mostly up to 92.2 µM. In outline: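 Viability in the human lymphoblastoid line was measured as intracellular ATP via CellTiter-Glo after 40 hr compound exposure. Tetraoctylammonium bromide served as positive control.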
A short description of experiment [16]: qHTS assay for small molecule agonists of retinoid X receptor alpha signaling (AID 588544). Conditions: HEK293T RXRa-UAS-bla, beta-lactamase reporter, 18 h; 530 nm emission.
The nature of experiment [17]: qHTS assay for small molecule agonists of the antioxidant response element (ARE) signaling pathway measured by Nrf2-dependant transcriptional activity (AID 720636; active = well fitted curve in the direction sought with a large enough effect in the repeat runs; an effect the other way counts as inactive or inconclusive; also: % of control where 0% means no effect). The following applies: ARE-luc HepG2, Nrf2 luciferase reporter, 16 h; series mostly up to 92.4 µM. In a few lines: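 ARE-luc HepG2 cells carrying an Nrf2-responsive luciferase reporter were plated in medium with 1% dialyzed FBS, left 6 hr at 37 C to attach, then exposed to compound for 16 hr. Luciferase luminescence was read after ONE-Glo addition.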

A short description of experiment [18]: qHTS assay for small molecule agonists of the antioxidant response element (ARE) signaling pathway measured by Nrf2-dependant transcriptional activity - cell viability counter screen (AID 720653; active = well fitted curve in the direction sought with a large enough effect in the repeat runs; an effect the other way counts as inactive or inconclusive; also: % is scaled to controls: 0 for no effect and ±100 for the full control effect). Conditions: ARE-bla HepG2 viability, CellTiter-Glo ATP luminescence, 16 h; stronger effect = lower value. In a few lines: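 ARE-bla HepG2 cells (2,000/well) rested 5 hrs at 37C/5% CO2, then exposed to compounds in DMSO for 16 hrs. Viability was read in the same wells as intracellular ATP by luminescence, 30 min at room temperature after reagent addition.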

Experiment [19] is described as follows: qHTS assay for cell viability of HEK293 cells (AID 743288). Also: % is scaled to controls: 0 for no effect and ±100 for the full control effect; nearly all actives have a fitted effect of over 50% in size. The following applies: ATP luminescence (CellTiter-Glo), 18 h; max response: stronger effect = lower value. In outline: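 The Tox21 protocol used parental HEK293 cells treated for 18 h at 37 C with compounds delivered by pintool; ATP-coupled luminescence after 30 min at room temperature gave viability.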

Experiment [20] can be described thus: qHTS assay for cell viability of the p53RE-bla HCT-116 cell line (AID 743292). Also: % is scaled to controls: 0 for no effect and ±100 for the full control effect; nearly all actives have a fitted effect of over 55% in size. Conditions: p53RE-bla HCT-116 viability, ATP luminescence, 16 h; series mostly up to 95 µM. In a few lines:
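CellSensor p53RE-bla HCT-116 cells, 4,000/well, preincubated 5 h at 37 C, then exposed to compounds in DMSO for 16 h at 37 C. Viability read as CellTiter-Glo luminescence (intracellular ATP) after 30 min at room temperature.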

Regarding `c1nc[nH]n1`, in experiment [1], the Potency is > 92 µM (inactive). The call in experiment [2] and in [17] was inactive. In addition, the activity change, negative = cytotoxicity in experiment [3] is -1.04% (inactive). The Potency result in [4], in experiment [5], in experiment [6], in experiment [7], in [8] and in experiment [9] was “inactive” throughout. Moreover, the Potency entry in experiment [10], in experiment [11], in experiment [12], in experiment [13], in experiment [14] and in experiment [15] was “inactive” throughout. In addition, in experiment [20], the Potency entry was “inactive”. Further, the max response in [16] was -16.7%; in [18], 12.8% (inactive); in [19], -0.284% (inactive).
For the compound `OCC1CO1` (centres undefined), the Potency in experiment [1] was > 92 µM (inactive). In addition, the result in [2] and in [17] was inactive. Besides, in experiment [3], the activity change, negative = cytotoxicity is -10.8% (inactive). In addition, the Potency entry in experiment [4], in experiment [5], in experiment [6], in [7], in [8] and in experiment [9] was “inactive” in each case. Further, the Potency entry in experiment [10], in [11], in experiment [12], in [13], in experiment [14] and in [15] was “inactive” each time. Also, in [20], the Potency result was “inactive”. Also, the max response in experiment [16] was -4.32%; in [18], -5.57% (inactive) and 1.53% (inactive); in experiment [19], -3.99% (inactive) and -2.83% (inactive).
As to `Cc1cccc([N+](=O)[O-])c1`, in experiment [1], the Potency was > 92 µM (inactive). The call in experiment [2] and in [17] was inactive. Besides, the activity change, negative = cytotoxicity in [3] was -15.4% (inactive). Further, the Potency result in experiment [4], in experiment [5], in [6], in experiment [7], in experiment [8] and in experiment [9] was “inactive” in each case. Moreover, the Potency entry in experiment [10], in [11], in experiment [12], in [13], in [14] and in experiment [15] was “inactive” throughout. For the same compound, the Potency entry in experiment [20] was “inactive”. The max response in experiment [16] was 2.54% and -15.5%; in [18] it was -0.821% (inactive) and -5.67% (inactive); in [19], -6% (inactive) and -15.6% (inactive).
As for `CCSC(=O)Cl`, the Potency in [1] was > 92 µM (inactive). The compound was classed as inactive in experiment [2] and in [17]. For the same compound, the activity change, negative = cytotoxicity in [3] was 2.21% (inactive). The Potency entry in [4], in experiment [5], in experiment [6], in experiment [7], in [8] and in [9] was “inactive” each time. In addition, the Potency entry in experiment [10], in experiment [11], in experiment [12], in experiment [13], in experiment [14] and in experiment [15] was “inactive” in each case. Moreover, the Potency entry in experiment [20] was “inactive”. In addition, the max response was -20.5% in experiment [16], 0.254% (inactive) in experiment [18] and -2.01% (inactive) in [19].
As to `CCN(CC)c1ccccc1`, in experiment [1], the Potency was > 92 µM (inactive). Moreover, the outcome in experiment [2] and in experiment [17] was inactive. Besides, in [3], the activity change, negative = cytotoxicity is 3.96% (inactive). Further, the Potency entry in experiment [4], in experiment [5], in experiment [6], in experiment [7], in experiment [8] and in experiment [9] was “inactive” each time. In addition, the Potency result in experiment [10], in [11], in experiment [12], in experiment [13], in [14] and in experiment [15] was “inactive” each time. The Potency entry in [20] is “inactive”. Besides, the max response in experiment [16] is -1.24%; in experiment [18] it was 7.99% (inactive); in [19], -9.99% (inactive).
Take `CC(C)(OO)c1ccccc1`: the Potency in [1] was > 92 µM (inactive); in experiment [9] it was 39.8 µM (active); in [10], 39.8 µM (active); in [13], 39.8 µM (active). Further, the outcome in [2] and in experiment [17] was inactive. For the same compound, in [3], the activity change, negative = cytotoxicity is 3.56% (inactive). Also, the Potency result in experiment [4], in experiment [5], in experiment [6], in [7], in [8] and in experiment [11] was “inactive” each time. In addition, the Potency entry in experiment [12], in [14], in experiment [15] and in experiment [20] was “inactive” each time. Further, the max response was 21.6% and -3.11% in experiment [16]; -8.73% (inactive) and -2.9% (inactive) in experiment [18]; -6.54% (inactive) and -1.29% (inactive) in experiment [19].
`C[N+](C)(C)Cc1ccccc1`: the Potency in [1] is > 92 µM (inactive). In [3], the activity change, negative = cytotoxicity was -22% (inactive). Besides, the Potency result in experiment [4], in [5], in [6], in [7], in experiment [8] and in experiment [9] was “inactive” in each case. The Potency entry in [10], in [11], in [12], in experiment [13], in [14] and in experiment [15] was “inactive” in each case. Further, in experiment [20], the Potency entry was “inactive”. Moreover, the max response in [16] is 3.34% and -11.4%; in [18], -0.49% (inactive) and -11.3% (inactive); in experiment [19], 3.84% (inactive) and -11.6% (inactive). The call in [17] was inactive.

Values taken from PubChem BioAssay (NCATS).
